We go through 25 molecules from PubChem BioAssay.

SMILES strings stand for the structures. Calls of active or inactive are those of the source.

The nature of the test: MM1S myeloma cell viability, profiling panel, resazurin fluorescence, basal, 24 h, PK04 Diversity Set (AID 1174).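 Also: MM1S multiple myeloma cell line; test concentration not given here.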 As to conditions: higher = more signal, called active from +8 up or from −8 down. For orientation: Resazurin is reduced to fluorescent resorufin, in cell work by metabolically active cells.
`Cc1ccc(S[C@]2(C(=O)NC(C)C)CC(=O)N(C(C)C)[C@@H]2c2ccc(CO)cc2I)cc1`: the z-score is -0.463 (inactive).

As for `C=C(/C(=C/C[C@@H](OC(C)=O)c1ccc(CO)o1)c1cc(C(=O)OC)ccc1OC)C(C)C`, the z-score was -0.912 (inactive).

Take `COc1ccc(CCNC(=O)[C@@]2(Cc3ccccc3I)c3ccccc3C(=O)N(Cc3ccccc3Cl)[C@H]2c2ccc(CO)cc2)cc1`: the z-score is 0.0755 (inactive).

Regarding `COCCCNC(=O)[C@@]1(Sc2ccc(C)cc2)CC(=O)N(Cc2ccccc2Cl)[C@@H]1c1ccc(CO)cc1I`, the z-score is -3.21 (inactive).

In the case of `COc1cc(C(O)C2C=CC3C(=O)N(Cc4ccccc4)C(=O)C3N2n2cnnc2)cc(OC)c1OC` (stereo not given), the z-score was 0.129 (inactive).

For `[N-]=[N+]=Nc1ccccc1C[C@]1(C(=O)NCc2ccccc2)COC(c2ccc(OCCCO)cc2)=N1`, the z-score is -5.51 (inactive).

As for `Cc1ccc(S[C@]2(C(=O)NCc3ccccc3)CC(=O)N(Cc3cc(C(F)(F)F)cc(C(F)(F)F)c3)[C@@H]2c2ccc(CO)cc2I)cc1`, the z-score is -2.82 (inactive).

As to `COc1cc2c(cc1OC)CN(C(=O)[C@@H]1[C@H]3C(=O)O[C@H](c4ccccc4)[C@H](c4ccccc4)N3[C@H](c3ccc(O)cc3)[C@@]13C(=O)Nc1ccc(C#CCCO)cc13)CC2`, the z-score was -1.22 (inactive).

`Cc1ccccc1C(O)C1C=CC2C(=O)NC(=O)C2N1Nc1ccc(Cl)cc1Cl` (stereo not given): the z-score is -1.03 (inactive).

For the molecule `C=CCC(OC(C)=O)[C@@H]1[C@@H](N(Cc2ccc(-c3cccc(C(F)(F)F)c3)o2)C(=O)c2ccc(C)cc2)c2cc(OCCCO)ccc2N1C(=O)Cc1ccc(OC)cc1` (stereo not given in full), the z-score was 0.104 (inactive).

For the molecule `COc1ccc([Si](C)(C)[C@@H]2[C@@H](CC(=O)N3Cc4ccccc4C[C@H]3CO)O[C@]3(C(=O)N(Cc4ccc(N5CCC5=O)cc4)c4ccccc43)[C@H]2C)cc1`, the z-score is -0.736 (inactive).

Consider `Cc1ccc(S[C@]2(C(=O)NC(C)C)CC(=O)N(Cc3ccccc3Cl)[C@@H]2c2ccc(CO)cc2)cc1`, for which the z-score is -0.514 (inactive).

As to `CCOC(=O)C[C@H]1[C@H](OC(=O)c2ccc(-c3ccccc3)cc2)[C@@H](NC(=O)CC(C)C)c2cc(OCCCO)ccc2N1C(=O)c1ccccc1`, the z-score was -0.281 (inactive).

`C=C(C(=O)CC[C@H](OC(=O)c1ccccc1-c1ccccc1C(=O)O)c1ccccc1OCCO)C(C)C`: the z-score was 0.181 (inactive).

As to `COCCOC(=O)N1C(=O)[C@@]2(c3cc(C#CC4=CCCCC4)ccc31)[C@H](c1ccc(O)cc1)N1[C@H](c3ccccc3)[C@H](c3ccccc3)OC(=O)[C@H]1[C@@H]2C(=O)NC[C@H](O)c1ccccc1`, the z-score is -2.48 (inactive).

As for `NC(=O)[C@H]1[C@@H]2C(=O)O[C@@H](c3ccccc3)[C@@H](c3ccccc3)N2[C@@H](c2ccc(O)cc2)[C@]12C(=O)Nc1ccc(C#CC3=CCCCC3)cc12`, the z-score is -2.5 (inactive).

Regarding `CC1CC/C=C\[C@H]2OC34C=CCN(C(C)(C)C)C(=O)[C@H]3N(C(CO)C(C)C)C(=O)[C@@H]4C2C(=O)O1` (stereo not given in full), the z-score is -0.34 (inactive).

As to `O=C(NCCN1CCOCC1)[C@@H]1c2ccccc2C(=O)N(Cc2ccccc2)[C@H]1c1ccc(CO)cc1`, the z-score is 0.802 (inactive).

Turning to `CC(C)CCC[C@@H](C)[C@H]1CC[C@@]2(C)C3=C(CC[C@]12C)[C@@]1(C)CC[C@H](OC(=O)c2ccccc2)C(C)(C)C1CC3` (stereo not given in full), the z-score was 0.351 (inactive).

As for `C[C@]1(C(=O)O)c2ccccc2C(=O)N(Cc2ccc(OC(F)(F)F)cc2)[C@H]1c1ccc(CO)cc1`, the z-score is 0.0944 (inactive).

Consider `C=CCNC(=O)[C@H]1[C@@H]2C(=O)O[C@@H](c3ccccc3)[C@@H](c3ccccc3)N2[C@@H](c2ccc(O)cc2)[C@]12C(=O)N(C(=O)OCCOC)c1ccc(C#CCC(C(=O)OC)C(=O)OC)cc12`, for which the z-score is -1.25 (inactive).

As for `CCCNC(=O)[C@@]1(Sc2ccc(C)cc2)CC(=O)N(C(C)C)[C@@H]1c1ccc(CO)cc1I`, the z-score was -2.5 (inactive).

In the case of `COc1ccc([Si](C)(C)[C@H]2[C@H](CCO)O[C@@]3(C(=O)N(Cc4ccccc4)c4ccc(N5CCOC5=O)cc43)[C@@H]2C)cc1`, the z-score is -3.35 (inactive).

Regarding `C=CC1c2cc(O)c(OC)cc2CCN1Cc1ccc([N+](=O)[O-])o1` (stereo not given), the z-score is 0.336 (inactive).

Consider `CCCCC(=O)N(CCN1CCOCC1)[C@@H]1CC(C(=O)NCCO)=C[C@H](Oc2c(I)cc(CO)cc2OC)[C@H]1O`, for which the z-score was 0.0671 (inactive).
